Test results: PubChem BioAssay (NCATS)
Inconclusive results are not listed. The source made the active and inactive calls. Calls follow the shape of the dose curve; as a rule, active = well fitted curve in the direction sought with a large enough effect; inconclusive = small, poorly fitted or top-dose-only effect, or another doubt; inactive = no such curve, though single readings can be large; an effect the other way counts as inactive or inconclusive.

What was measured:
[1] = NS1 protein of Zika virus - qHTS assay to identify small molecule inhibitors in human HEK 293 cells (AID 1347053); also: series mostly up to about 46 µM; nearly all actives have a fitted effect of over 55% in size
Procedure, shortened: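 HEK 293 cells, seeded 20 h at 37 C, were pretreated with compound 1 h, then infected with ZIKV MR766 (MOI = 0.5) for 24 h. NS1 was read by TR-FRET with two anti-NS1 antibodies, normalized to uninfected and infected wells.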

[2] = qHTS of pediatric cancer cell lines to identify multiple opportunities for drug repurposing: Primary screen for TC32 cells (AID 1347089); also: nearly all actives have a fitted effect of over 60% in size
Procedure, shortened: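 Luminescent ATP read-out (CellTiter-Glo) of metabolically active TC32 cells after 48 h exposure. Concentration-response curves came from 11-point (MIPE, 0.78 nM–46 µM) or 8-point (NPC, 0.59 nM–46 µM) primary titrations; follow-up used 11 points.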

[3] = qHTS of pediatric cancer cell lines to identify multiple opportunities for drug repurposing: Primary screen for DAOY cells (AID 1347090); also: series mostly up to about 46 µM; nearly all actives have a fitted effect of over 55% in size
Procedure, shortened: (§1)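 Cell viability, CellTiter-Glo luminescence; 500-1,000 cells/well, 8- or 11-point titration, 48 h compound exposure at 37 degrees C, 5% CO2. Controls: DMSO neutral, bortezomib 2.3 µM final as positive.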

[4] = qHTS of pediatric cancer cell lines to identify multiple opportunities for drug repurposing: Primary screen for SJ-GBM2 cells (AID 1347091)
Procedure, shortened: as §1

[5] = qHTS of pediatric cancer cell lines to identify multiple opportunities for drug repurposing: Primary screen for A673 cells (AID 1347092); also: nearly all actives have a fitted effect of over 45% in size
Procedure, shortened: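 Cell viability of A673 measured by CellTiter-Glo ATP luminescence after 48 hours compound exposure. Dilution series spanned 0.78 nM to 46 µM (MIPE, 11-point) or 0.59 nM to 46 µM (NPC, 8-point); bortezomib 2.3 uM positive control.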

[6] = qHTS of pediatric cancer cell lines to identify multiple opportunities for drug repurposing: Primary screen for BT-37 cells (AID 1347094); also: series mostly up to about 57 µM
Procedure, shortened: (§2)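 500-1,000 cells/well; 5 h pre-incubation 37 °C/5% CO2; compound pinned; 48 h; CellTiter-Glo, 15 min RT; luminescence. MIPE 11-pt from 0.78 nM, NPC 8-pt from 0.59 nM final. Bortezomib 2.3 µM final as positive control.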

[7] = qHTS of pediatric cancer cell lines to identify multiple opportunities for drug repurposing: Primary screen for NB-EBc1 cells (AID 1347095)
Procedure, shortened: as §2

[8] = qHTS of pediatric cancer cell lines to identify multiple opportunities for drug repurposing: Primary screen for U-2 OS cells (AID 1347096); also: nearly all actives have a fitted effect of over 50% in size
Procedure, shortened: (§3)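 Cells (500-1,000/well) rested 5 h, then received compounds for 48 h; metabolically active cells were measured by CellTiter-Glo luminescence. Final concentrations spanned up to 46 µM (MIPE, 11-point) or 0.59 nM-46 µM (NPC, 8-point) in primary screens, 11-point in follow-ups.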

[9] = qHTS of pediatric cancer cell lines to identify multiple opportunities for drug repurposing: Primary screen for Saos-2 cells (AID 1347097); also: nearly all actives have a fitted effect of over 40% in size
Procedure, shortened: as §2

[10] = qHTS of pediatric cancer cell lines to identify multiple opportunities for drug repurposing: Primary screen for SK-N-SH cells (AID 1347098); also: nearly all actives have a fitted effect of over 65% in size
Procedure, shortened: as §3

[11] = qHTS of pediatric cancer cell lines to identify multiple opportunities for drug repurposing: Primary screen for NB1643 cells (AID 1347099); also: nearly all actives have a fitted effect of over 50% in size
Procedure, shortened: as §2

[12] = qHTS of pediatric cancer cell lines to identify multiple opportunities for drug repurposing: Primary screen for LAN-5 cells (AID 1347100)
Procedure, shortened: as §3

[13] = qHTS of pediatric cancer cell lines to identify multiple opportunities for drug repurposing: Primary screen for BT-12 cells (AID 1347101); also: nearly all actives have a fitted effect of over 25% in size
Procedure, shortened: as §3

[14] = qHTS of pediatric cancer cell lines to identify multiple opportunities for drug repurposing: Primary screen for Rh18 cells (AID 1347102); also: nearly all actives have a fitted effect of over 65% in size
Procedure, shortened: as §3

[15] = qHTS of pediatric cancer cell lines to identify multiple opportunities for drug repurposing: Primary screen for SK-N-MC cells (AID 1347093); also: series mostly up to about 46 µM
Procedure, shortened: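 Metabolically active cells were quantified by ATP-dependent luminescence (CellTiter-Glo, 15 min at room temperature) following 48 h treatment. Cells had been plated at 500-1,000 per well and settled for 5 h beforehand.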

[16] = qHTS of pediatric cancer cell lines to identify multiple opportunities for drug repurposing: Primary screen for OHS-50 cells (AID 1347103); also: nearly all actives have a fitted effect of over 40% in size
Procedure, shortened: as §3

Measured: Potency

O=C(OCCN1CCOCC1)c1cccnc1Nc1cccc(C(F)(F)F)c1
inactive: [1] | [2] | [3] | [4] | [5] | [6] | [7] | [8] | [9] | [10] | [11] | [12] | [13] | [14]

COc1cc2c(cc1OC)C(=O)CC2
inactive: [1] | [2] | [3] | [4] | [5] | [6] | [7] | [8] | [9] | [10] | [11] | [12] | [13] | [14]

Cc1cccc(OCC(O)CNC(C)(C)C)c1C (stereo unspecified)
inactive: [1] | [2] | [3] | [4] | [5] | [15] | [6] | [7] | [9] | [10] | [11] | [13] | [14] | [16]

Oc1ccccc1-c1nnco1
inactive: [1] | [2] | [3] | [4] | [5] | [15] | [6] | [7] | [10] | [11] | [12] | [13] | [14] | [16]

CC(C)C(=O)OCc1cccc(OC(=O)[C@@H]2N3C(=O)[C@@H](NC(=O)Cc4ccccc4)[C@H]3SC2(C)C)c1
inactive: [1] | [2] | [3] | [4] | [5] | [6] | [7] | [8] | [9] | [10] | [11] | [12] | [13] | [14]

COc1ccc2nc(SCc3ncc(C)c(OC)c3C)[nH]c2c1
inactive: [1] | [2] | [3] | [4] | [5] | [15] | [6] | [8] | [9] | [10] | [11] | [12] | [13] | [16]

Cc1ccc2ccc(Cl)cc2n1
inactive: [1] | [2] | [3] | [4] | [5] | [15] | [6] | [8] | [10] | [11] | [12] | [13] | [14] | [16]

CC(=O)Nc1ccc(S(=O)(=O)Nc2cc(C)on2)cc1
inactive: [1] | [2] | [3] | [4] | [5] | [15] | [6] | [8] | [9] | [10] | [11] | [12] | [13] | [16]

C[N+]1(C)CCC(OC(=O)C(O)(c2ccccc2)C2CCCC2)C1 (stereo unspecified)
inactive: [1] | [2] | [3] | [4] | [5] | [15] | [6] | [8] | [9] | [10] | [11] | [12] | [13] | [14] | [16]

CN1CCC(=C2c3ccccc3CCc3cccnc32)CC1
inactive: [1] | [2] | [3] | [4] | [5] | [15] | [6] | [8] | [9] | [10] | [11] | [12] | [13] | [14] | [16]

CC(C)C[C@@H]1[C@H](c2ccccc2)OC(=O)N1CCCN1CCCCCC1
inactive: [1] | [2] | [3] | [4] | [5] | [15] | [6] | [7] | [9] | [10] | [11] | [12] | [14]

CO[C@@]1(NC(=O)CSC[C@@H](N)C(=O)O)C(=O)N2C(C(=O)O)=C(CSc3nnnn3C)CS[C@@H]21
inactive: [1] | [2] | [3] | [4] | [5] | [15] | [6] | [7] | [10] | [11] | [12] | [13] | [14] | [16]

CCOC(=O)Cn1cccc1-c1nc(-c2ccc(OC)cc2)c(-c2ccc(OC)cc2)s1
inactive: [1] | [2] | [3] | [4] | [5] | [15] | [6] | [8] | [10] | [11] | [12] | [13] | [14]

Cc1cnc(NS(=O)(=O)c2ccc(N)cc2)nc1
inactive: [1] | [2] | [3] | [4] | [5] | [15] | [6] | [8] | [9] | [10] | [11] | [12] | [13] | [14] | [16]

Nc1nnnn1-c1ccccc1
inactive: [1] | [2] | [3] | [4] | [5] | [6] | [7] | [8] | [9] | [10] | [11] | [12] | [13] | [14] | [16]

NC(=O)NC1N=C([O][Al])NC1=O (stereo unspecified)
inactive: [1] | [2] | [3] | [4] | [5] | [15] | [6] | [9] | [10] | [11] | [13] | [14] | [16]

COC(=O)c1c(Cl)c(Cl)c(C(=O)OC)c(Cl)c1Cl
inactive: [1] | [2] | [3] | [4] | [5] | [15] | [6] | [8] | [9] | [10] | [11] | [12] | [13] | [14] | [16]

COc1ccc2cc(C=O)ccc2c1
inactive: [1] | [2] | [3] | [4] | [5] | [15] | [6] | [8] | [9] | [10] | [11] | [12] | [13] | [14]

CC1(C)O[C@@H]2C[C@H]3[C@@H]4C[C@H](F)C5=CC(=O)C=C[C@]5(C)[C@@]4(F)[C@@H](O)C[C@]3(C)[C@]2(C(=O)CO)O1
inactive: [1] | [2] | [3] | [4] | [5] | [15] | [6] | [8] | [9] | [10] | [11] | [12] | [13] | [14] | [16]

CCc1cc(S(=O)(=O)O)c2cc(C(C)C)cccc1-2
inactive: [1] | [2] | [3] | [4] | [5] | [15] | [6] | [7] | [9] | [10] | [11] | [13] | [14] | [16]

CCOC(=O)OCC/C(SC(=O)OCC)=C(\C)N(C=O)Cc1cnc(C)nc1N
inactive: [1] | [2] | [3] | [4] | [5] | [15] | [6] | [8] | [10] | [11] | [12] | [13] | [14] | [16]

O=C(CCCCCCCCC#CI)Oc1ccccc1
inactive: [1] | [2] | [3] | [4] | [5] | [15] | [6] | [7] | [9] | [10] | [11] | [13] | [14] | [16]

Nc1c(NC/C=C\COc2cc(CN3CCCCC3)ccn2)c(=O)c1=O
inactive: [1] | [2] | [3] | [4] | [5] | [15] | [6] | [8] | [9] | [10] | [11] | [12] | [14] | [16]

Nc1c[n+](N2CCOCC2)no1
inactive: [1] | [2] | [3] | [4] | [5] | [6] | [7] | [8] | [9] | [10] | [11] | [12] | [13] | [14] | [16]

NCC(=O)O
inactive: [1] | [2] | [3] | [4] | [5] | [6] | [7] | [8] | [9] | [10] | [11] | [12] | [13] | [14] | [16]

CN1CCN(N)CC1
inactive: [1] | [2] | [3] | [4] | [5] | [15] | [6] | [10] | [11] | [13] | [14]
